# Measured values as given in PubChem BioAssay (NCATS).
# Experiment: qHTS profiling of the MIPE4 collection as inhibitors of Plasmodium falciparum (DD2) proliferation (Rep 2) (AID 743346)
# Settings: P. falciparum Dd2 in erythrocytes, SYBR Green DNA, 72 h; at 28.5 µM unless noted
# How it was run: (§1)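 Erythrocytes infected with P. falciparum (0.3% parasitemia, 2.5% hematocrit) incubated with compounds 72 h at 37 C, 5% CO2. Lysis with saponin/Triton buffer containing SYBR Green I, overnight at room temperature in the dark; DNA fluorescence (485/535 nm) normalised to 0.29 uM artemisinin and DMSO.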
row,Compound,"parasite growth, % of control (lower = inhibition)"
1,CCCCCCCCCCCC1=C(O)C(=O)C=C(O)C1=O,16.4%
2,Cc1c(O)cccc1C(=O)N[C@@H](CSc1ccccc1)[C@H](O)CN1C[C@H]2CCCC[C@@H]2C[C@@H]1C(=O)NC(C)(C)C,37.7%
3,CC(C)C(C)C=CC(C)C1CCC2C3=CC=C4CC(O)CCC4(C)C3CCC21C (stereo not drawn),92.8%
4,O=C1NC(=O)C(=Cc2ccc3nccnc3c2)S1,114% [at 9.64 µM]
5,Cc1nnc(C(C)C)n1C1C[C@H]2CC[C@@H](C1)N2CC[C@H](NC(=O)C1CCC(F)(F)CC1)c1ccccc1 (stereo partly drawn),55.4%
6,O=c1ccn([C@@H]2O[C@H](CO)[C@H](O)[C@H]2O)c(=O)[nH]1,99.5%
7,C[C@]12CC[C@@H]3c4ccc(O)cc4C[C@@H](CCCCCCCCCS(=O)CCCC(F)(F)C(F)(F)F)[C@H]3[C@H]1CC[C@H]2O (stereo partly drawn),10.8%
8,O=C(Nc1c(Cl)cncc1Cl)c1ccc(OC(F)F)c(OCC2CC2)c1,67.9%
9,NC[C@@H]1O[C@@H](O[C@H]2[C@@H](O)[C@H](O[C@@H]3[C@@H](O)[C@@H](N)C[C@H](N)[C@H]3O[C@H]3O[C@H](CN)[C@@H](O)[C@@H](O)[C@H]3N)O[C@H]2CO)[C@H](N)[C@@H](O)[C@@H]1O,90%
10,Cc1nc(N)sc1-c1ccnc(Nc2ccc(N3CCOCC3)cc2)n1,16.4%
11,N#CC1(c2ccc(NC(=O)c3cccnc3NCc3ccncc3)cc2)CCCC1,65.6%

# Experiment: qHTS profiling of the MIPE4 collection as inhibitors of Plasmodium falciparum (HB3) proliferation (AID 743347);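 also: plate controls were DMSO vehicle wells for no effect and artemisinin wells for full effect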
# Settings: P. falciparum HB3 in erythrocytes, SYBR Green DNA, 72 h; at 28.5 µM unless noted
# How it was run: as §1
row,Compound,"growth, % of control"
1,O=C(Nc1cccc(Br)c1)c1cccc(S(=O)(=O)N2CCCCCC2)c1,21.1%
2,C[C@H]1[C@H](NC(=O)C(=NOC(C)(C)C(=O)O)c2csc(N)n2)C(=O)N1S(=O)(=O)O,102%
3,COC1CCC(N(C(=O)C2CCC(C)CC2)c2cc(C3=CCCCC3)sc2C(=O)O)CC1 (stereo not drawn),22.9%
4,CCCCCCCCCCCC1=C(O)C(=O)C=C(O)C1=O,27.2%
5,Cc1c(O)cccc1C(=O)N[C@@H](CSc1ccccc1)[C@H](O)CN1C[C@H]2CCCC[C@@H]2C[C@@H]1C(=O)NC(C)(C)C,15.7%
6,CNC(=O)c1ccc2cc(C3(O)CCn4cncc43)ccc2c1 (stereo not drawn),55%
7,Cc1cccc(Nc2nc(-c3ccncc3)cs2)c1,17.7%
8,CC(C)C(C)C=CC(C)C1CCC2C3=CC=C4CC(O)CCC4(C)C3CCC21C (stereo not drawn),98%
9,O=C1NC(=O)C(=Cc2ccc3nccnc3c2)S1,88.4% [at 9.64 µM]
10,Cc1nnc(C(C)C)n1C1C[C@H]2CC[C@@H](C1)N2CC[C@H](NC(=O)C1CCC(F)(F)CC1)c1ccccc1 (stereo partly drawn),92.4%
11,O=c1ccn([C@@H]2O[C@H](CO)[C@H](O)[C@H]2O)c(=O)[nH]1,107%
12,C[C@]12CC[C@@H]3c4ccc(O)cc4C[C@@H](CCCCCCCCCS(=O)CCCC(F)(F)C(F)(F)F)[C@H]3[C@H]1CC[C@H]2O (stereo partly drawn),3.95%
13,O=C1NC(=O)C(=Cc2cccc(C(F)(F)F)c2)S1,96.2%
14,O=c1cc(-c2ccccc2)oc2cc(O)cc(O)c12,43.5%
15,COC[C@@H](c1ccc(C(F)(F)F)cc1)N1CCN(C2(C)CCN(C(=O)c3c(C)ncnc3C)CC2)C[C@H]1C,28.5%
16,COc1cccc([C@@H](C)NCCCc2ccccc2Cl)c1,7.8%
17,CN(C)CCC=C1c2ccccc2COc2ccc(CC(=O)O)cc21,99.1%
18,NC(=O)c1ccc2nc(-c3ccc(Oc4ccc(Cl)cc4)cc3)[nH]c2c1,83.4%
19,CCC(CC)[C@H](NC(C)=O)[C@@H]1[C@H](O)[C@@H](C(=O)O)C[C@@H]1N=C(N)N,97.8%

row,Compound,"growth, % of control"
1,COc1cc(N2CCC(N3CCN(C)CC3)CC2)ccc1Nc1ncnc(Nc2ccccc2S(=O)(=O)C(C)C)n1,4.08%
2,O=C1c2ccccc2-[n+]2ccc3c([nH]c4ccccc43)c21,4.72%
3,CC(C(=O)O)c1ccc(-c2ccccc2)c(F)c1 (stereo not drawn),96%
4,COc1ccc2c3c1OC1C[C@@H](O)C=C[C@@]31CCN(C)C2 (stereo partly drawn),69.6%
5,CO[C@H]1C[C@@H]2CC[C@@H](C)[C@@](O)(O2)C(=O)C(=O)N2CCCC[C@@H]2C(=O)O[C@H]([C@H](C)C[C@@H]2CC[C@H](OP(C)(C)=O)[C@H](OC)C2)CC(=O)[C@H](C)C=C(C)[C@@H](O)[C@@H](OC)C(=O)[C@H](C)C[C@H](C)C=CC=CC=C1C,8.46%
6,O=C1C[C@@H](c2ccc(O)cc2)Oc2cc(O)cc(O)c21,5.63%
7,O=C(Nc1c(Cl)cncc1Cl)c1ccc(OC(F)F)c(OCC2CC2)c1,100%
8,CC(C)(C)OC(=O)N[C@H]1CCCCCC=C[C@@H]2C[C@@]2(C(=O)NS(=O)(=O)C2CC2)NC(=O)[C@@H]2C[C@@H](OC(=O)N3Cc4cccc(F)c4C3)CN2C1=O,4.63%
9,CC(=NNC(=S)N1CCC1)c1ccccn1,6.19%
10,CC=C(C)C(=O)O[C@H]1C(C)=C[C@]23C(=O)[C@@H](C=C(CO)[C@@H](O)[C@]12O)[C@H]1[C@@H](C[C@H]3C)C1(C)C,21%
11,CN(C[C@@H]1COCCO1)S(=O)(=O)Nc1ccc2ccc3ncc(-c4cnn(C)c4)cc3c(=O)c2c1,7.9%
12,O=C(OCC#CCSc1nnc(-c2cccc3ccccc23)o1)c1cc2ccccc2s1,44.7%
13,NC[C@@H]1O[C@@H](O[C@H]2[C@@H](O)[C@H](O[C@@H]3[C@@H](O)[C@@H](N)C[C@H](N)[C@H]3O[C@H]3O[C@H](CN)[C@@H](O)[C@@H](O)[C@H]3N)O[C@H]2CO)[C@H](N)[C@@H](O)[C@@H]1O,99.6%
14,Cc1nc(N)sc1-c1ccnc(Nc2ccc(N3CCOCC3)cc2)n1,5.5%
15,Oc1ccc(C2CCN(c3ccnc4ccccc34)CC2)cc1O,3.95%
16,CC1(C)O[C@H]2C[C@@H]3[C@H]4CCC5=CC(=O)C=C[C@]5(C)[C@@]4(F)[C@@H](O)C[C@]3(C)[C@]2(C(=O)CO)O1,69%
17,O=C(NC1CCOCC1)c1ccc(-c2cc(-c3cn[nH]c3-c3ccccn3)ccn2)cc1,47.3%
18,N#CC1(c2ccc(NC(=O)c3cccnc3NCc3ccncc3)cc2)CCCC1,23.3%
